From ChEMBL document CHEMBL1961873, “Compounds: GSK PKIS; Assays: Nanosyn kinase panel” (2012) come the findings set out here.

The target in test [1] is High affinity nerve growth factor receptor (Homo sapiens) (UniProt P04629). The settings on record: at 1 µM.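 Note: each value is the mean percent inhibition of TRKA.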
The target in test [2] is BDNF/NT-3 growth factors receptor (Homo sapiens) (UniProt Q16620). The settings on record: at 0.1 µM.
Test [3] shares this target. The conditions noted are these: at 1 µM.
Test [4] has as its target NT-3 growth factor receptor (Homo sapiens) (UniProt Q16288). The settings on record: at 0.1 µM.
For test [5] the target is unchanged. The conditions noted are these: at 1 µM.
The target in test [6] is T1, Tyrosine-protein kinase TXK (Homo sapiens) (UniProt P42681).
T1 sequence (whole entry): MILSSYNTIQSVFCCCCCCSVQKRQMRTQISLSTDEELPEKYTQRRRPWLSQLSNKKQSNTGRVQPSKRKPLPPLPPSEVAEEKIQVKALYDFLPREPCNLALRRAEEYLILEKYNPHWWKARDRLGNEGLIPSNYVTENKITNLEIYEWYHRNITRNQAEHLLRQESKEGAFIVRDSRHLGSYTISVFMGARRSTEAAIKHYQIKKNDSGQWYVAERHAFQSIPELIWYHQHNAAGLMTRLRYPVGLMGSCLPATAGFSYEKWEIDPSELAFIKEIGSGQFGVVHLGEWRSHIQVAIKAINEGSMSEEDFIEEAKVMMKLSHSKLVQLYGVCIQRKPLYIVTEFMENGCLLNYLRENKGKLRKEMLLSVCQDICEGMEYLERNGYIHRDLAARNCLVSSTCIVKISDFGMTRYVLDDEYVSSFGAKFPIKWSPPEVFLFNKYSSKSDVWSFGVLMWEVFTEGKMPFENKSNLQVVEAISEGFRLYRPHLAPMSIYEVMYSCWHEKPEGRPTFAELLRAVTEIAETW
The conditions noted are these: at 0.1 µM.

Test [7] addresses T1, Tyrosine-protein kinase TXK (Homo sapiens). The conditions noted are these: at 1 µM.
Test [8] has as its target Non-receptor tyrosine-protein kinase TYK2 (Homo sapiens) (UniProt P29597). The settings on record: at 0.1 µM.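 Note: each value is a mean of the inhibition readings.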
Test [9] deals with T2, Dual specificity protein kinase TTK (Homo sapiens) (UniProt P33981).
T2 sequence (whole entry): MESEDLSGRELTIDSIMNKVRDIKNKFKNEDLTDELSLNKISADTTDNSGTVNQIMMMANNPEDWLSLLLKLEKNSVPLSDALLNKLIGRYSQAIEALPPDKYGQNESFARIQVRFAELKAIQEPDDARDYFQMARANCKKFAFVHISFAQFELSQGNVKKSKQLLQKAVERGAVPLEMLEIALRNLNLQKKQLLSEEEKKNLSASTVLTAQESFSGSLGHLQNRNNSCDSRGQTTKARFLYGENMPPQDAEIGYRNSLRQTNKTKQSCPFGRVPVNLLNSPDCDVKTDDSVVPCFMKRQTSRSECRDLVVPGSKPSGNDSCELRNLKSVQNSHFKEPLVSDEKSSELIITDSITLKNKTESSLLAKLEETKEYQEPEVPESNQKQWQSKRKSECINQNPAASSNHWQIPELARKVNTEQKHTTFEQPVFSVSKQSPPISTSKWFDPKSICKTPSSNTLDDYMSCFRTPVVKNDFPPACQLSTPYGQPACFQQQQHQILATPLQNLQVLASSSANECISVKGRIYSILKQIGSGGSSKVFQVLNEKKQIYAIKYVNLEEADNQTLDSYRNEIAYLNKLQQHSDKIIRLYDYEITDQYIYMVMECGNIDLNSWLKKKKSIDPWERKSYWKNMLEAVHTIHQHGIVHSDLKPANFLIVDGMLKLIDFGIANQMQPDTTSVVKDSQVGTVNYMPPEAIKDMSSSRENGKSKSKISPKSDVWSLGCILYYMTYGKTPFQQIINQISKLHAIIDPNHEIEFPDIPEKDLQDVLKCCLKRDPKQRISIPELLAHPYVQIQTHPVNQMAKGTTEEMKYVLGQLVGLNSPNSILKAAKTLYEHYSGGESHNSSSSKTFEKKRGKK
The settings on record: at 1 µM.

Test [10] concerns the target T3, Aurora kinase A (Homo sapiens) (UniProt O14965).
T3 sequence (whole entry): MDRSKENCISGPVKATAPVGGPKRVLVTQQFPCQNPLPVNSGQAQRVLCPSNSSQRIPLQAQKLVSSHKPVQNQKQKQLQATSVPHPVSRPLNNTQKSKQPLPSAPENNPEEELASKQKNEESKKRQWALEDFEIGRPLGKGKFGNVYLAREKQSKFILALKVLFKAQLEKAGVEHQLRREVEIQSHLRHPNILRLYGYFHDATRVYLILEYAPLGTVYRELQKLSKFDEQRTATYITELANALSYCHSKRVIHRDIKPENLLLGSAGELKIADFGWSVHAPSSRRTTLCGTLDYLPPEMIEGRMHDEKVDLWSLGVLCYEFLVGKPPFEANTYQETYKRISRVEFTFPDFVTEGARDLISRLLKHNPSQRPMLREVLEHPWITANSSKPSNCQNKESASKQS
The conditions noted are these: at 0.1 µM.

In test [11] the target is T3, Aurora kinase A (Homo sapiens). The conditions noted are these: at 1 µM.
Test [12] deals with Aurora kinase B (Homo sapiens) (UniProt Q96GD4). The conditions noted are these: at 0.1 µM.
Sequence of Aurora kinase B (Homo sapiens) (Q96GD4 whole entry): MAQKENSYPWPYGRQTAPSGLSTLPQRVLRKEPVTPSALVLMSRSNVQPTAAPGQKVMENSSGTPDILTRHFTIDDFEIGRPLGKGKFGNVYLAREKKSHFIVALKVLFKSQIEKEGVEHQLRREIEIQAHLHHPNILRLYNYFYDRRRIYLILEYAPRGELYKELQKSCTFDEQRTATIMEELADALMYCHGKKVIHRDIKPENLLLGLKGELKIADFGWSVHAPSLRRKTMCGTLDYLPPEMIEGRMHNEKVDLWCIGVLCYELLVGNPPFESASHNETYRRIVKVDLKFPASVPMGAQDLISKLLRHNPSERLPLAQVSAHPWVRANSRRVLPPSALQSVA
Test [13] shares this target. The settings on record: at 1 µM.
Test [14] concerns the target T4, Aurora kinase C (Homo sapiens) (UniProt Q9UQB9).
T4 sequence (whole entry): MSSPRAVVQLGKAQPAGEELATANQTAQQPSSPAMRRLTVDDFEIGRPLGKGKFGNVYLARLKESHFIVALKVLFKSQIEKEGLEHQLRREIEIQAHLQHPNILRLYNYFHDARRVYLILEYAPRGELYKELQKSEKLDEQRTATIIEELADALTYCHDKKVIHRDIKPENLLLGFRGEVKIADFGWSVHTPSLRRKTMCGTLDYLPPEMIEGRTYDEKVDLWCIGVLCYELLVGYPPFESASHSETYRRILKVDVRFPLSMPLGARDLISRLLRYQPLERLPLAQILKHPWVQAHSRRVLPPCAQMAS
The settings on record: at 0.1 µM.

Test [15] deals with T4, Aurora kinase C (Homo sapiens). The settings on record: at 1 µM.
In test [16] the target is Serine/threonine-protein kinase 10 (Homo sapiens) (UniProt O94804). The conditions noted are these: at 0.1 µM.
Sequence of Serine/threonine-protein kinase 10 (Homo sapiens) (O94804 whole entry, looked up): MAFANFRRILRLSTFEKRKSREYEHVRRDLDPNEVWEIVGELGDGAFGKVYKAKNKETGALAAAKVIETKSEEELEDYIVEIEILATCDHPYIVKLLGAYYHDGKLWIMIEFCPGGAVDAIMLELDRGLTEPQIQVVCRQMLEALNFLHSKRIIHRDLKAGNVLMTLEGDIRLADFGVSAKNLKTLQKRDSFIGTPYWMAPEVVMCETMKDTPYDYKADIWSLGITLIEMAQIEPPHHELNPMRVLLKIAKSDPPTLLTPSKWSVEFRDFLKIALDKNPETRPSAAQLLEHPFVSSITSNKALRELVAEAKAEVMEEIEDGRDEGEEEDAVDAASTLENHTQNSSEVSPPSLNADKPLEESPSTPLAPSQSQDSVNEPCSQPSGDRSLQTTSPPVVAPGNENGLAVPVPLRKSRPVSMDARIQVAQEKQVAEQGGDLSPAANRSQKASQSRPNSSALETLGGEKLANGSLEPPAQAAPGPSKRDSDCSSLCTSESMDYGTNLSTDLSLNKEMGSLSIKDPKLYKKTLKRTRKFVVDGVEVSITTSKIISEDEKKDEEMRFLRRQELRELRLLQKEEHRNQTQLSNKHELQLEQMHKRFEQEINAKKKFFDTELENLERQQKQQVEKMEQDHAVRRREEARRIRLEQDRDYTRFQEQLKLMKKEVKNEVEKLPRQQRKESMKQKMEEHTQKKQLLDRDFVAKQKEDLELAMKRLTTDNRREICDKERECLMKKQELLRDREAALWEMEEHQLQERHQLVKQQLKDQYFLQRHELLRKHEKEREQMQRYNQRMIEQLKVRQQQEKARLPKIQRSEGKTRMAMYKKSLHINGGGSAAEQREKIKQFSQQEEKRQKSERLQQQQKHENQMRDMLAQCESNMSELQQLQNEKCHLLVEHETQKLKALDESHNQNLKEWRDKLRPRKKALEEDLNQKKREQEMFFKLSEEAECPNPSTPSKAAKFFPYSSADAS
Test [17] has the same target. The conditions noted are these: at 1 µM.
The target in test [18] is T5, Mitogen-activated protein kinase kinase kinase kinase 2 (Homo sapiens) (UniProt Q12851).
T5 sequence (whole entry): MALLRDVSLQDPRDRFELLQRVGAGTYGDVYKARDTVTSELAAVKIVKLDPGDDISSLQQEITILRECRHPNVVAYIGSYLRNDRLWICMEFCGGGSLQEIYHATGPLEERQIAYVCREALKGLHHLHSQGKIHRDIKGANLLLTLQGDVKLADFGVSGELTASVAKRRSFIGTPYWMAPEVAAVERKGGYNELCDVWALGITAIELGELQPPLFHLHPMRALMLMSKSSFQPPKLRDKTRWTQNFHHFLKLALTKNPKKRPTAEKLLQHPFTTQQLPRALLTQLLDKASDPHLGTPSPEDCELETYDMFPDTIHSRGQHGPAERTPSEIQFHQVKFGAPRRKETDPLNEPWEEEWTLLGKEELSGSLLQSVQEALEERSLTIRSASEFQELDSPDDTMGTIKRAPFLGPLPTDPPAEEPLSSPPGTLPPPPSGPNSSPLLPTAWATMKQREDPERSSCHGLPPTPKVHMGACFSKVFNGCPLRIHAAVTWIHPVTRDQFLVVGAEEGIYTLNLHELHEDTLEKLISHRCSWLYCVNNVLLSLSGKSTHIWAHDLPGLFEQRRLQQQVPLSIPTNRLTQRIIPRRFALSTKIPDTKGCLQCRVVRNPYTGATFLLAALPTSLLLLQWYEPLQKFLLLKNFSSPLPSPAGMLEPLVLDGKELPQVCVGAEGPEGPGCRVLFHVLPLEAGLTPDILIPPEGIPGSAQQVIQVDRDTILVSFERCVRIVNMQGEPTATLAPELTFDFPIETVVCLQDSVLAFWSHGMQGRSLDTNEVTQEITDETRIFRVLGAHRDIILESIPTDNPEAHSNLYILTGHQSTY
The settings on record: at 0.1 µM.

The target in test [19] is T5, Mitogen-activated protein kinase kinase kinase kinase 2 (Homo sapiens). The conditions noted are these: at 1 µM.
Test [20] concerns the target Mitogen-activated protein kinase kinase kinase kinase 4 (Homo sapiens) (UniProt O95819). The conditions noted are these: at 0.1 µM.

Sequence of BDNF/NT-3 growth factors receptor (Homo sapiens) (Q16620 32-822 limits assumed): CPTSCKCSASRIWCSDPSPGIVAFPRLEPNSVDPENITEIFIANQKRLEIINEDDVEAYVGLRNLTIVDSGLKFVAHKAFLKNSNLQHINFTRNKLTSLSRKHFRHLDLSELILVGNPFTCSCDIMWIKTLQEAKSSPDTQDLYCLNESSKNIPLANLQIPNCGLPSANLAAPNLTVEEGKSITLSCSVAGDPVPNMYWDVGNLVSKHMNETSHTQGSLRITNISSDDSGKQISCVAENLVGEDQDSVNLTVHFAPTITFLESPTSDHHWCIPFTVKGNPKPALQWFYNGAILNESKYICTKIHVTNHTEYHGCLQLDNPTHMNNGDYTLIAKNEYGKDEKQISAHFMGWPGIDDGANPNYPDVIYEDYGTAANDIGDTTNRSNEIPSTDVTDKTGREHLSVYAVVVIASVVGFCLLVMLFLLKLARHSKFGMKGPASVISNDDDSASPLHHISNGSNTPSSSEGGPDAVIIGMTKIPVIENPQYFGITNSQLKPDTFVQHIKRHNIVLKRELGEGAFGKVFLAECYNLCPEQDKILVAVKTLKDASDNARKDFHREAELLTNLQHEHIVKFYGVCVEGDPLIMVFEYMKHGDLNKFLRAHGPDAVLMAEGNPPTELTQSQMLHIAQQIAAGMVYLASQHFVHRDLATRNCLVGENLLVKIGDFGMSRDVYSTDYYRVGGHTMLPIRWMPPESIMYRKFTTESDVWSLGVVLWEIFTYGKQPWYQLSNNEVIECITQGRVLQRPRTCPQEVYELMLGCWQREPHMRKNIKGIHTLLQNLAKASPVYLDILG
Sequence of High affinity nerve growth factor receptor (Homo sapiens) (P04629 33-796 limits assumed): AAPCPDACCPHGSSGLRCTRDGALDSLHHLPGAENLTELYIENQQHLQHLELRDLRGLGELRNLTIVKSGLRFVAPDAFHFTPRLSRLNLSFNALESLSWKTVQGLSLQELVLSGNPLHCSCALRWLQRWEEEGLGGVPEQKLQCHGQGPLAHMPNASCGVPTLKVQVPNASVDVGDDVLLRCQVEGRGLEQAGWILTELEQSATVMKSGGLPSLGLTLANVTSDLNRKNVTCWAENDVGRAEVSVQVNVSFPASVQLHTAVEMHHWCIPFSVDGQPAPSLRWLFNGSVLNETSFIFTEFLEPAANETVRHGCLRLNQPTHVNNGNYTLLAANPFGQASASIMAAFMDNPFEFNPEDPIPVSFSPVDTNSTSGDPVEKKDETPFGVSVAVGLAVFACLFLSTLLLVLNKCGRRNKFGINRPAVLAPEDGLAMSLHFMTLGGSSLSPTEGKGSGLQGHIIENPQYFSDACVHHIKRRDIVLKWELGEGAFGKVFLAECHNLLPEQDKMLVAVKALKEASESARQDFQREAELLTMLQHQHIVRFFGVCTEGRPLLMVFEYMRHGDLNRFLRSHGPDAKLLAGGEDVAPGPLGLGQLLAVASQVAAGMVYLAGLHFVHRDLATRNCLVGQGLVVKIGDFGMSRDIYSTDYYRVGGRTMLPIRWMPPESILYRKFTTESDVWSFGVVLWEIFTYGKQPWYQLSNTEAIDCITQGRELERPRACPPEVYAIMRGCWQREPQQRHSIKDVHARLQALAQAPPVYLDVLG
Sequence of NT-3 growth factor receptor (Homo sapiens) (Q16288 32-839 limits assumed): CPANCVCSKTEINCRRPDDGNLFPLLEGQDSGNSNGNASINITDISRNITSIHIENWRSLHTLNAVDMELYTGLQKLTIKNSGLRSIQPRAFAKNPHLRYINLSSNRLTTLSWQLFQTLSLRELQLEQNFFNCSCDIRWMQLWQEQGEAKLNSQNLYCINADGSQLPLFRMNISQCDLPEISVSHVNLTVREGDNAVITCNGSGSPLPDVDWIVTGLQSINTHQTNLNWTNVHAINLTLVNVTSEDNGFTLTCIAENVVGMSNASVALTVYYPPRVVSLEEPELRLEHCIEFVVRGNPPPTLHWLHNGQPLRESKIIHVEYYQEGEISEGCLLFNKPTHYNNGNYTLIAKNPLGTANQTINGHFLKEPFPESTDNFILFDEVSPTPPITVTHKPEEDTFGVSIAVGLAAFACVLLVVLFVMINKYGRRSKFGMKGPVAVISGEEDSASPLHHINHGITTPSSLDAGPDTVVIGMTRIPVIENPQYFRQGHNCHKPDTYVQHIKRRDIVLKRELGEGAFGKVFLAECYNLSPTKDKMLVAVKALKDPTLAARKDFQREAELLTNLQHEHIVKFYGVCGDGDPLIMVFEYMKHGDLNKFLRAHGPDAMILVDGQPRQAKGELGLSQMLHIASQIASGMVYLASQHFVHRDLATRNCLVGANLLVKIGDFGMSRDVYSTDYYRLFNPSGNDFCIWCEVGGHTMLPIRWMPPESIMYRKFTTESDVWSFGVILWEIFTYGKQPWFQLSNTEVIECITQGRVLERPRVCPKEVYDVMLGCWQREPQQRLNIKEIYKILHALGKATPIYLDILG
Sequence of Mitogen-activated protein kinase kinase kinase kinase 4 (Homo sapiens) (O95819 2-1239 limits assumed): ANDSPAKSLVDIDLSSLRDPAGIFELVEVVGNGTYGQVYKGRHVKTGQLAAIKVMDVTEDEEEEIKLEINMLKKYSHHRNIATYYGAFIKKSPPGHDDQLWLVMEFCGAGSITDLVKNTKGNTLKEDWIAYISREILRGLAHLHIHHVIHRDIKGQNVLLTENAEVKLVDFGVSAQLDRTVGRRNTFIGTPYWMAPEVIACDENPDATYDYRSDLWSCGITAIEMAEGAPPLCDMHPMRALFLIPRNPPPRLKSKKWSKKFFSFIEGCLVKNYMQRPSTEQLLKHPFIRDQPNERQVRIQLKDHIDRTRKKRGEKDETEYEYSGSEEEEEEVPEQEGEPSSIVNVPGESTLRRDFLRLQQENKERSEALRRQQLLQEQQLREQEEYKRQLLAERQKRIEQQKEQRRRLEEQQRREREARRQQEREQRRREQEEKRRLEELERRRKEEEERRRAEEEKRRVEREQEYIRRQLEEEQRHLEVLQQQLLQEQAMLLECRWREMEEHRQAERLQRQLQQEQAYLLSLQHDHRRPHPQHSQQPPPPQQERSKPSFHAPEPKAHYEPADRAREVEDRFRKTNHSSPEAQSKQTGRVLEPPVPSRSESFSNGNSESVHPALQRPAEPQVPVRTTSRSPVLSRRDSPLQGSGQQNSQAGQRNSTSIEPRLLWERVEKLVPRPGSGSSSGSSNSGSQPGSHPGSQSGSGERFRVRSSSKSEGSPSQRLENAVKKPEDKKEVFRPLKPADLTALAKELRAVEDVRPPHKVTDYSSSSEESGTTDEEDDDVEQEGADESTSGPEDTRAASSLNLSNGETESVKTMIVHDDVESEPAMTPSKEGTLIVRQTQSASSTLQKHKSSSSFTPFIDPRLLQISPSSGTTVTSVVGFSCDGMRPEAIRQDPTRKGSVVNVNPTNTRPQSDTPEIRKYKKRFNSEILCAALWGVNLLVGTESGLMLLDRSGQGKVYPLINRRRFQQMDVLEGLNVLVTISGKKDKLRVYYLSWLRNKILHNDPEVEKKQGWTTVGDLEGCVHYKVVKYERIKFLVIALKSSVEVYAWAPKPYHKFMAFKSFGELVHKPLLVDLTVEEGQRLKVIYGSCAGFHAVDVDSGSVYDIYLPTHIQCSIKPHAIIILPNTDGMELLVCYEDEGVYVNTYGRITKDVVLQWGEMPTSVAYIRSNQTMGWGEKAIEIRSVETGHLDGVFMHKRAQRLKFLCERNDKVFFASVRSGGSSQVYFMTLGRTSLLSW

As to `Cc1cccc2c1NC(=O)/C2=N\Nc1ccc(S(N)(=O)=O)cc1`, the inhibition in test [1] is 1.49%; in [2], 2.26%; in test [3], 1.7%; in [4], 0.44%; in test [5], 6.52%; in test [6] it was 4.98%. The inhibition in [7] was 6.66%; in [8], -2.96%; in [9], 9.17%; in test [10] it was 3.73%; in test [11], 8.68%; in test [12] it was 3.31%. Moreover, the inhibition in [13] worked out at 7.09%; in test [14], 2.56%; in test [15], 12.1%; in test [16], 3.27%; in [17], 4.33%; in test [18] it was 0.93%. Also, the inhibition in test [19] was determined as 0.8%; in [20] it was 10.1%.
As for `Nc1nc(-c2ccc(F)cc2)c(-c2ccc3ncccc3n2)s1`, the inhibition in test [1] came to 4.77%; in test [2], 4.19%; in [3], 3.45%; in test [4] it was 3.72%; in test [5] it was 5.31%; in test [6], 3.19%. The inhibition in test [7] was 6%; in [8] it was -2.9%; in [9] it was 7.77%; in [10], 4.14%; in test [11], 10.6%; in test [12], 6.06%. Also, the inhibition was 7.91% in [13]; 2.74% in [14]; -0.03% in [15]; 5.75% in [16]; 10.1% in test [17]; 2.4% in test [18]. For the same molecule, the inhibition in [19] came to 3.82%; in [20] it was 17.7%.
As to `CCCN1CCC(c2ccc(Nc3nc(Nc4cc(F)ccc4C(N)=O)c4cc[nH]c4n3)c(OC)c2)CC1`, the inhibition came to 3.87% in test [1]; 4.25% in [2]; 9.14% in test [3]; 2.83% in [4]; 7.22% in test [5]; 3.85% in test [6]. Moreover, the inhibition in test [7] is 6.29%; in test [8], -2.8%; in test [9], 83%; in test [10], 2.78%; in test [11], 10.4%; in test [12], 1.95%. In addition, the inhibition in test [13] was 3.04%; in test [14], 0.37%; in test [15], -4.81%; in [16] it was 7.74%; in [17], 29.2%; in test [18], 10.2%. Further, the values for the inhibition in [19] and in [20] were 51.6% and 28.1%, respectively.
With `Fc1cccc(COc2ccc(Nc3ncnc4sc(-c5ccco5)cc34)cc2Cl)c1`, the inhibition was 0.66% in test [1]; 3.36% in test [2]; 3.82% in test [3]; 3.74% in [4]; 3.88% in test [5]; -1.45% in test [6]. In addition, the inhibition in test [7] was 3.65%; in [8], -2.62%; in test [9], 6.39%; in [10], 2.5%; in test [11], 3.83%; in test [12], 3.38%. In addition, the inhibition in test [13] came to 6.89%; in test [14], 5.96%; in [15], 7.59%; in test [16], 9.25%; in test [17], 15%; in test [18] it was 1.99%. In addition, the inhibition in [19] came to 3.87%; in test [20], 3.43%.
Turning to `CC(C)COC(=O)c1ccc2c(c1)/C(=C/Nc1ccc(S(N)(=O)=O)cc1)C(=O)N2`, the inhibition stood at 30.4% in test [1]; 6.02% in test [2]; 40.2% in [3]; 8.8% in test [4]; 48.5% in test [5]; 1.73% in [6]. Also, the inhibition came to 4.75% in [7]; 3.35% in test [8]; 70.1% in test [9]; 3.84% in test [10]; 61% in test [11]; 6.97% in test [12]. For the same molecule, the inhibition in test [13] is 48%; in test [14], 4.05%; in [15], 82.9%; in test [16] it was -1.08%; in test [17] it was 12.6%; in test [18], 2.95%. The inhibition worked out at 14.3% in [19] and 14.5% in test [20].
Consider `COc1cccc(-c2c[nH]c3c(N/N=C/c4ccncc4)ncnc23)c1`, for which the inhibition in [1] is 7.45%; in test [2], 2.41%; in test [3] it was 19.4%; in test [4], 4.04%; in test [5] it was 23.3%; in [6], 4.87%. Also, the inhibition in test [7] is 16.8%; in [8] it was 1.21%; in [9], 10.6%; in test [10], 4.07%; in [11], 37.7%; in [12], 9.33%. Moreover, the inhibition came out at 55.4% in test [13]; 13.2% in [14]; 90.2% in test [15]; 8.9% in test [16]; 35.4% in test [17]; 3.34% in test [18]. The inhibition in test [19] worked out at 11.9%; in test [20] it was 26%.
Consider `COc1ccc(CNC(=O)c2ccc(-c3cc(-c4nnc(C)o4)ccc3C)cc2)cc1`, for which the inhibition is -1.3% in test [1]; 1.54% in test [2]; 4.36% in test [3]; 2.79% in [4]; 5.45% in test [5]; 3.95% in [6]. Also, the inhibition in test [7] was 3.7%; in [8], 0.15%; in test [9], 6.7%; in [10], -0.94%; in test [11] it was 4.73%; in [12] it was 5.79%. Further, the inhibition in test [13] was 6.54%; in [14], 2.85%; in test [15], -5.63%; in test [16] it was 13.2%; in test [17], 20.7%; in [18], 4%. Besides, the figures for the inhibition in [19] and in test [20] were 6.93% and 3.14%, respectively.
